Data as given in PubChem BioAssay (NCI).
Compounds without any hit were thinned out: in the full panel of roughly 79,000, 15% have a hit. Rule as the data show it: active = growth inhibition above about 70%; inactive = the rest.

Key:
[1] = NCI Yeast Anticancer Drug Screen. Data for the rad50 strain (AID 155);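 also: 0% = growth of vehicle-only cultures of the same strain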; details: S. cerevisiae rad50 strain growth inhibition; at 50.0 µM; hits give high values
Method in brief: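 Relative growth inhibition (compound vs vehicle) was measured in yeast with a defined repair-gene alteration.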

[2] = NCI Yeast Anticancer Drug Screen. Data for the mec2-1 strain (AID 157); details: S. cerevisiae mec2-1 strain, at 50.0 µM, hits give high values
Method in brief: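 Cells of the genetically defined mec2-1 yeast strain are incubated with test compound. Inhibition of growth is calculated against vehicle-treated controls.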

[3] = NCI Yeast Anticancer Drug Screen. Data for the sgs1 mgt1 strain (AID 161);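 also: 0% = growth of cultures given vehicle only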; details: S. cerevisiae sgs1 mgt1 strain, at 50.0 µM, hits give high values
Method in brief: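 Mutant yeast exposed to compound; growth scored against vehicle-only wells.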

[4] = NCI Yeast Anticancer Drug Screen. Data for the cln2 rad14 strain (AID 165);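 also: 0% = growth equal to vehicle treated cultures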; details: S. cerevisiae cln2 rad14 strain, at 50.0 µM, hits give high values
Method in brief: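 The screen exposed genetically defined yeast (cln2 rad14) to test compounds and scored growth inhibition relative to vehicle-treated controls.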

[5] = NCI Yeast Anticancer Drug Screen. Data for the bub3 strain (AID 167); details: S. cerevisiae bub3 mutant strain, at 50.0 µM, hits give high values
Method in brief: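 Screening used yeast with an engineered genetic alteration affecting cell cycle control. Compound-exposed cultures were compared with vehicle cultures, and reduced growth was taken as inhibition.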

[6] = NCI Yeast Anticancer Drug Screen. Data for the mlh1 rad18 strain (AID 175); details: S. cerevisiae mlh1 rad18 strain growth inhibition; at 50.0 µM; hits give high values
Method in brief: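 Compound-treated yeast growth, normalised to vehicle controls. Strain bears defined DNA repair mutations.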

Measured: growth inhibition

COC(=O)CC1(O)C=C(C)C(=O)c2ccccc21 (stereo not given)
inactive: [1] 4.9% | [2] -5.7% | [3] -19.2% | [4] -19% | [5] 25.2% | [6] -11.2%

CCCCCC(=O)NC1CCCCC1
inactive: [1] 5.55% | [2] 13.6% | [3] 8.15% | [4] -7.4% | [5] -30.6% | [6] 15.5%

COc1ccc(CCNC(=S)N/C=C(\C#N)S(=O)(=O)c2ccc(C)cc2)cc1OC
inactive: [1] 6% | [2] -0.6% | [3] 4.55% | [4] 3.45% | [5] -19.8% | [6] -11.6%

NC(=O)N/N=C/C(/C=N/NC(N)=O)[N+](=O)[O-]
inactive: [1] -3.8% | [2] -7.4% | [3] -10.3% | [4] -1.75% | [5] -14.6% | [6] 6.8%

CN(C)c1nc(=NCc2ccncc2)ss1
inactive: [1] -38.2% | [2] 8.45% | [3] 2% | [4] -45.4% | [5] 5.85% | [6] -16.8%

[N-]=[N+]=NC(=O)C1C(c2ccccc2)=C1c1ccccc1
inactive: [1] 45.5% | [2] 6.8% | [3] -0.2% | [4] 23.7% | [5] 27.8% | [6] -10.2%

O=C(CN1CCOCC1)NC(=O)c1ccccc1
inactive: [1] -3.6% | [2] -3.6% | [3] 6.25% | [4] 1.5% | [5] -0.1% | [6] -10.7%

COc1c2cc(C(C)(C)C)cc1CSCc1cc(C(C)(C)C)cc(c1OC)CCCCC2
inactive: [1] -1.25% | [2] -3.4% | [3] 16.2% | [4] -14.1% | [5] -14.6% | [6] -1.6%

Nc1cccc(N=[N+]([O-])c2cccc(N)c2)c1
inactive: [1] 18.9% | [2] 8.05% | [3] -10.5% | [4] -22.1% | [5] 12.2% | [6] 27.6%

CC(=O)c1cccc2c(C(C)=O)cccc12
inactive: [1] 5.45% | [2] -5.2% | [3] 14.8% | [4] -20.1% | [5] 3.4% | [6] -15.1%

CCCCCCCN1C(=O)C(O)(c2ccc(C3(O)C(=O)N(CCCCCCC)c4ccccc43)s2)c2ccccc21 (stereo not given)
inactive: [1] 9.35% | [2] 10.9% | [3] 4.9% | [4] 10.2% | [5] 9.7% | [6] 14.6%

COc1ccc(C2C(Cl)C(=O)N2n2cnc3ccccc3c2=O)cc1OC (stereo not given)
inactive: [1] -20.7% | [2] -0.35% | [3] 0.1% | [4] 8.9% | [5] -10.9% | [6] -21.6%

N=C(/C(=C/c1cccc2ccccc12)c1ccccc1)c1ccccc1
inactive: [1] 13.8% | [2] 10.2% | [3] 14.1% | [4] -7.6% | [5] -13.7% | [6] 13.6%

CO/N=C(\C(=O)N(C)n1cnnc1)c1csc(NC(c2ccccc2)(c2ccccc2)c2ccccc2)n1
inactive: [1] 21.7% | [2] 13.2% | [3] 11.8% | [4] 25.1% | [5] 18.8% | [6] 28%

Cc1ccc2c(ccc3nnc(C)n32)c1
inactive: [1] 9.15% | [2] 4.05% | [3] 4.65% | [4] -2.95% | [5] 2.75% | [6] 10.8%

Cc1c(C(C)c2[nH]c3ccccc3c2C)[nH]c2ccccc12
inactive: [1] 8.1% | [2] 0.45% | [3] -11.6% | [4] 4.45% | [5] 17.4% | [6] -13.6%

c1ccc(-c2n[nH]c3c2CCCc2ccccc2-3)cc1
inactive: [1] 4.7% | [2] -9.7% | [3] 7.35% | [4] -12% | [5] 3.3% | [6] 25.4%

CNC(=O)c1c(-c2ccc(F)cc2)noc1C
inactive: [1] -6.7% | [2] -10.5% | [3] 25.4% | [4] 9.05% | [5] 17.4% | [6] 10.1%

CN1C(=O)N(C)C(N2CCCC2)c2c1nc1ccccn1c2=O (stereo not given)
inactive: [1] -11.7% | [2] -30.8% | [3] -41.8% | [4] 5.15% | [5] -5% | [6] -29.4%

Nc1ccccc1OCCOCCOc1ccccc1N
inactive: [1] -31.9% | [2] -2.65% | [3] -8.45% | [4] 45.4% | [5] 14.9% | [6] -10.5%
